The values that follow come from PubChem BioAssay.

Assay [1] is described as follows: inhibitors of TNFa-induced NFkB p65 translocation, primary screen, imaging, HUVEC, MLSMR starter and 10KST1 sets (AID 438;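 active = inhibition above 20% together with a positive visual image hit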;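 note: compound added about 3h40 before a 20 min TNFalpha stimulation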;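 for inhibition: signal is the nuclear over cytoplasmic p65 intensity ratio per well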). The settings on record: HUVEC TNFa-induced p65 nuclear translocation; cell count: measured here: nuclei count (cytotoxicity indicator), at 2.08 µM; inhibition: at 2 µM, stronger effect = higher value, 0% TNFa-plus-vehicle, 100% no-TNFa wells.
The nature of assay [2]: reduction of polyQ htt aggregates in cells – imaging, exon1htt(103Q)mCFP cells, high-content imaging, primary screen (AID 483;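 active = visual image review flags a hit and inhibition of aggregation exceeds 20%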;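 note: compound exposure lasted 3 days before fixation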;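 for nuclei count: percent of the per-plate median nuclei count of sample wells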). As to conditions: exon1htt(103Q)mCFP cell line, aggregate imaging, at 2 µM; inhibition of aggregation: stronger effect = higher value; nuclei count: measured here: cell count, toxicity.
Assay [3] is described as follows: endothelial E-selectin expression blockers – imaging, HUVEC, immunofluorescence, MLSMR starter and 10KST1 sets, primary screen (AID 487;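 active = visually confirmed hit in the image check and inhibition above 20%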;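 for inhibition: signal is fraction of cell area covered by stained E-selectin grains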;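 for nuclei count: 100% = median nuclei count of all wells on the same plate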). As to conditions: HUVEC TNFalpha-induced E-selectin immunofluorescence imaging, at 2 µM; inhibition: stronger effect = higher value; nuclei count: measured here: cell number, toxicity.
Assay [4] has as its target Voltage-gated potassium channel subunit beta-2 (Rattus norvegicus) (UniProt P62483). Kind of assay: inhibitors of rat Kvbeta2 reductase activity – biochemical, NADPH fluorescence, primary screen (AID 622;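 active = fluorescence slope higher than the sample average by over 3 SD, cut at about -0.22 in these data, passing the limit was not always enough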;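 note: slope of raw intensity against log time taken from 70 to 1610 s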). The settings on record: recombinant KvBeta, 4-cyanobenzaldehyde reduction, at 10 µM, stronger effect = higher value.
The target is the same in assay [5]. Kind of assay: enhancers of rat Kvbeta2 NADPH turnover – biochemical, NADPH fluorescence, primary screen (AID 623;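 active = NADPH fluorescence slope more negative than the mean of all samples by about 3 SD, 99.7% confidence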;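 note: fluorescence intensity change per second fitted from 20 to 320 s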). As to conditions: Recombinant KvBeta, NADPH fluorescence decrease slope, 10 min; at 10 µM; stronger effect = lower value.
Assay [6] deals with Alpha-2C adrenergic receptor (Homo sapiens) (UniProt P18825). Kind of assay: compounds altering alpha2C-coupled GIRK flux – cell-based, HEK293 alpha2C/GIRK1/2, thallium flux, primary screen (AID 624).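 Note: slope of fluorescence ratio to pre-addition baseline per second over 15 to 24 s.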 The settings on record: thallium flux BTC fluorescence, at 10 µM, actives lie on both sides.
Sequence of Alpha-2C adrenergic receptor (Homo sapiens) (P18825 whole entry, looked up): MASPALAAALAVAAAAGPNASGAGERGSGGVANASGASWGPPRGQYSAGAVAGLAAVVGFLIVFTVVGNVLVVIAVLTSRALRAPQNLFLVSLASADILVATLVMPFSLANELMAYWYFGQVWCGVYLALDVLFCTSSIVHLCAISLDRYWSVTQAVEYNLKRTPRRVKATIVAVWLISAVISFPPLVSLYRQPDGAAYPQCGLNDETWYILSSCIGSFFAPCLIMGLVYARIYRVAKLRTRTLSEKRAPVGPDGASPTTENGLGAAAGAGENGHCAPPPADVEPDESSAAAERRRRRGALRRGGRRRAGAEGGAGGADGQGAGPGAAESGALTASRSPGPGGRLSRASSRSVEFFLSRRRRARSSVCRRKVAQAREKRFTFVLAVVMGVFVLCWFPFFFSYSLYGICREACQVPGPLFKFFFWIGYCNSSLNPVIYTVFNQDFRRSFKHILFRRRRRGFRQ
Assay [7] can be described thus: blockers of RIG-like receptor reporter activation – cell-based, Sendai virus stimulus, luciferase, 10K MLSCN set, TLR/RLR signaling modifier project, primary screen (AID 602276;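 active = inhibition at or above 50% at 10 µM; inactive = inhibition below 50%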;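 note: firefly luciferase from ISG56 promoter only with Renilla not read in this screen; 0% = Sendai virus plus DMSO and 100% = medium plus DMSO without virus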). As to conditions: HEK293 RL24 IRF3 luciferase reporter, at 10 µM, stronger effect = higher value. (In a reporter assay the amount or activity of a reporter protein is the signal.)
Assay [8] in a line: TLR3 IRF3 reporter activation blockers – cell-based, poly I:C stimulus, luciferase, 10K MLSCN set, primary screen (AID 602277;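 active = inhibition of the reporter signal at or above 50%; inactive = inhibition below 50%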). As to conditions: HEK293-TLR3 RL24 IRF3 luciferase reporter, at 10 µM, stronger effect = higher value.

Structures are written as SMILES. Calls of active or inactive are those of the source.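 Rule for the calls, unless noted: active = fluorescence slope after compound addition differing from the mean of all screened samples at 99.7% confidence, in either direction; inactive = the rest.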

Sequence of Voltage-gated potassium channel subunit beta-2 (Rattus norvegicus) (P62483 whole entry, looked up): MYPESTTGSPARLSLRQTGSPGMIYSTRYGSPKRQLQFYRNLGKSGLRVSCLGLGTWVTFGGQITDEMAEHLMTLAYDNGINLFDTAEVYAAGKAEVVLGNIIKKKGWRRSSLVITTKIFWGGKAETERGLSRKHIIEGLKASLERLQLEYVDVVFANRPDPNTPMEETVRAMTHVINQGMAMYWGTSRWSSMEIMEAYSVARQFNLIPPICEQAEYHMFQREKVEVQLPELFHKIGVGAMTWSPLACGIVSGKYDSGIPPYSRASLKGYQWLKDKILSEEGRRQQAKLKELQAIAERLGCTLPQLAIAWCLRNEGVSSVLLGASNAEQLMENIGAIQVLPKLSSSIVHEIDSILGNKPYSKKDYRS

For the compound `O=C(O)c1cc2c(s1)CCCC2`, the cell count in assay [1] worked out at 473. Besides, the inhibition (in general, the change of the read-out against control, counted positive when it falls) in assay [1] is 6.3% (inactive); in assay [3], 15.7% (inactive); in assay [7] it was 4.53% (inactive); in assay [8], 8.58% (inactive). Also, the inhibition of aggregation in assay [2] is 8.1% (inactive). Besides, the nuclei count was 100% in assay [2] and 111% in assay [3]. Also, the fluorescence slope in assay [4] was -0.383 (inactive). For the same compound, the NADPH fluorescence slope in assay [5] is -2.9e-06 (inactive). In assay [6], the slope is 0.00578 (inactive).

In the case of `COC(=O)Nc1sc2c(c1C(=O)N1CCOCC1)CCC(C)C2` (centres undefined), in assay [1], the cell count was 324. The inhibition is -10.6% (inactive) in assay [1], 2.3% (inactive) in assay [3], 7.08% (inactive) in assay [7] and -3.14% (inactive) in assay [8]. Besides, the inhibition of aggregation in assay [2] is -10.8% (inactive). The nuclei count came to 118% in assay [2] and 75.2% in assay [3]. Moreover, in assay [4], the fluorescence slope was -0.409 (inactive). Moreover, the NADPH fluorescence slope in assay [5] was 6.2e-06 (inactive). For the same compound, in assay [6], the slope is 0.00394 (inactive).

Turning to `Cc1nnc(SCC(=O)Nc2nccs2)s1`, the cell count in assay [1] worked out at 501. In addition, the inhibition in assay [1] is -10.8% (inactive); in assay [3] it was -0.9% (inactive); in assay [7], -7.71% (inactive); in assay [8], -7.69% (inactive). In addition, the inhibition of aggregation in assay [2] is 12.1% (inactive). The results for the nuclei count in assay [2] and in assay [3] were 116% and 115%, respectively. For the same compound, the fluorescence slope in assay [4] was -0.413 (inactive). Besides, the NADPH fluorescence slope in assay [5] is -7.7e-05 (inactive). The slope in assay [6] was 0.00513 (inactive).

On to `CCOc1cc(C2C3=C(CCCC3=O)N(C)C3=C2C(=O)CCC3)cc(Cl)c1O`, for which the cell count in assay [1] is 413. The inhibition in assay [1] was 12.5% (inactive); in assay [3], -17.1% (inactive); in assay [7], 4.36% (inactive); in assay [8] it was 26.6% (inactive). In addition, the inhibition of aggregation in assay [2] was -3.2% (inactive). The figures for the nuclei count in assay [2] and in assay [3] were 94.1% and 112%, respectively. Moreover, the fluorescence slope in assay [4] was -0.43 (inactive). Also, the NADPH fluorescence slope in assay [5] is 5.6e-06 (inactive). The slope in assay [6] was 0.00638 (inactive).

With `O=C(NCc1cccs1)C1CC(=O)N(C2CCCC2)C1` (centres undefined), the cell count in assay [1] is 376. The inhibition in assay [1] was -14.4% (inactive); in assay [3], -121% (inactive); in assay [7] it was -9.61% (inactive); in assay [8], -21.8% (inactive). In assay [2], the inhibition of aggregation is -18.1% (inactive). The figures for the nuclei count in assay [2] and in assay [3] were 97.2% and 172%, respectively. The fluorescence slope in assay [4] is -0.56 (inactive). Also, in assay [5], the NADPH fluorescence slope is 4.8e-05 (inactive). For the same compound, the slope in assay [6] was 0.00628 (inactive).

Take `N#CCCNCC1(c2ccccc2)CCCC1`: the cell count in assay [1] is 567. Further, the inhibition in assay [1] was -9.1% (inactive); in assay [3] it was 1.8% (inactive); in assay [7] it was 2.93% (inactive); in assay [8] it was 9.79% (inactive). Further, the inhibition of aggregation in assay [2] is -10.6% (inactive). Moreover, the figures for the nuclei count in assay [2] and in assay [3] were 108% and 104%, respectively. For the same compound, in assay [4], the fluorescence slope was -0.576 (inactive). Moreover, the NADPH fluorescence slope in assay [5] is -4.5e-05 (inactive). Also, the slope in assay [6] is 0.00572 (inactive).

On to `CCOC(=O)C1=C(N)OC2=C(C(=O)CC(C)(C)C2)C1c1ccco1` (centres undefined), for which the cell count in assay [1] is 382. Further, the inhibition was 1% (inactive) in assay [1], -61.3% (inactive) in assay [3], -0.305% (inactive) in assay [7] and -16.2% (inactive) in assay [8]. In addition, the inhibition of aggregation in assay [2] is -38.9% (inactive). In addition, the nuclei count in assay [2] amounted to 104%; in assay [3] it was 110%. Moreover, in assay [4], the fluorescence slope is -0.566 (inactive). Also, the NADPH fluorescence slope in assay [5] was 5.5e-05 (inactive). For the same compound, the slope in assay [6] was 0.00621 (inactive).

Turning to `COc1cccc(-c2cc(C(=O)N3CCCCCC3)no2)c1`, the cell count in assay [1] came out at 519. For the same compound, the inhibition in assay [1] is -11.6% (inactive); in assay [3], -44.3% (inactive); in assay [7], -24.6% (inactive); in assay [8] it was -141% (inactive). Besides, in assay [2], the inhibition of aggregation was -8.6% (inactive). In addition, the nuclei count in assay [2] worked out at 82.4%; in assay [3], 116%. The fluorescence slope in assay [4] was -0.522 (inactive). The NADPH fluorescence slope in assay [5] was -3.5e-05 (inactive). Besides, the slope in assay [6] was 0.00692 (inactive).

On to `CSc1nc2c(c(=O)n1C)SC(C)C2` (centres undefined), for which, in assay [1], the cell count came to 612. In addition, the inhibition is 8.7% (inactive) in assay [1], -32.9% (inactive) in assay [3], 4.05% (inactive) in assay [7] and 31.4% (inactive) in assay [8]. Besides, the inhibition of aggregation in assay [2] was -10.1% (inactive). Further, the nuclei count was 111% in assay [2] and 115% in assay [3]. Further, the fluorescence slope in assay [4] was -0.567 (inactive). Also, the NADPH fluorescence slope in assay [5] is -4.8e-05 (inactive). Moreover, the slope in assay [6] is 0.00545 (inactive).

As for `Cc1cc(C)c(OCC(=O)Nc2ccc3c(c2)OCO3)cc1C`, the cell count in assay [1] turned out to be 327. Moreover, the inhibition is -0.7% (inactive) in assay [1], 9.8% (inactive) in assay [3], -6.64% (inactive) in assay [7] and -49.1% (inactive) in assay [8]. For the same compound, in assay [2], the inhibition of aggregation was 7.3% (inactive). The values for the nuclei count in assay [2] and in assay [3] were 101% and 103%, respectively. The fluorescence slope in assay [4] was -0.437 (inactive). In assay [5], the NADPH fluorescence slope was 4.6e-05 (inactive). The slope in assay [6] is 0.00669 (inactive).

As for `CCOC(=O)N1CCN(C(=O)CCc2ccc(S(=O)(=O)NCCc3ccccc3)cc2)CC1`, the cell count in assay [1] amounted to 735. For the same compound, the inhibition in assay [1] was -1.6% (inactive); in assay [3] it was -24.7% (inactive); in assay [7], 2.18% (inactive); in assay [8] it was 5.38% (inactive). In addition, the inhibition of aggregation in assay [2] was 4.3% (inactive). Also, the nuclei count stood at 102% in assay [2] and 123% in assay [3]. For the same compound, in assay [4], the fluorescence slope is -0.413 (inactive). The NADPH fluorescence slope in assay [5] was -9.6e-06 (inactive). For the same compound, the slope in assay [6] was 0.00346 (inactive).

As for `COc1ccc(-c2ccc(Nc3ccc(S(=O)(=O)N4CCCC4)cc3)nn2)cc1OC`, the cell count in assay [1] was determined as 702. Also, the inhibition in assay [1] is -6.1% (inactive); in assay [3] it was -94.1% (inactive); in assay [7] it was -5.55% (inactive); in assay [8], -13.6% (inactive). Further, the inhibition of aggregation in assay [2] is -4.9% (inactive). Besides, the figures for the nuclei count in assay [2] and in assay [3] were 103% and 109%, respectively. Further, the fluorescence slope in assay [4] is -0.601 (inactive). For the same compound, the NADPH fluorescence slope in assay [5] is -4.3e-05 (inactive). The slope in assay [6] is 0.004 (inactive).

In the case of `CCOc1ccccc1OCC(=O)Nc1nnc(COC)s1`, in assay [1], the cell count came to 437. Besides, the inhibition was 2.9% (inactive) in assay [1], 56.9% (inactive) in assay [3], -15.3% (inactive) in assay [7] and -12.6% (inactive) in assay [8]. Moreover, the inhibition of aggregation in assay [2] was -3.9% (inactive). Also, the nuclei count in assay [2] stood at 106%; in assay [3], 115%. Also, the fluorescence slope in assay [4] was -0.59 (inactive). Besides, in assay [5], the NADPH fluorescence slope was -3.4e-05 (inactive). Moreover, the slope in assay [6] is 0.00402 (inactive).

In the case of `CCCCc1c(O)nc(N2CCN(Cc3ccccc3)CC2)[nH]c1=O`, the cell count in assay [1] is 402. Besides, the inhibition in assay [1] was -2.5% (inactive); in assay [3], -61% (inactive); in assay [7], 12.1% (inactive); in assay [8], 13.6% (inactive). Further, in assay [2], the inhibition of aggregation was 9.1% (inactive). Besides, the nuclei count stood at 97.1% in assay [2] and 101% in assay [3]. For the same compound, the fluorescence slope in assay [4] was -0.343 (inactive). The NADPH fluorescence slope in assay [5] was -4.3e-05 (inactive). Moreover, in assay [6], the slope is 0.0053 (inactive).
